PLAP act – activates human placental alkaline phosphatase; P05187; purified PLAP enzyme, luminescent substrate read-out; hits give high values; activation fold at 20 µM; 1.2% of 96,000 active; AID 696; in the data active = activation fold above about 2
M1 agonist – activates the M1 muscarinic receptor; CHO-M1 cells, Fluo-4 calcium fluorescence, agonist mode; hits give high values; 3% of 64,000 active; AID 626; B-score at 10 µM;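 active = fluorescence rise, raw or as B-score row- and column-corrected plate score, outside the 99.7% band of its plate's samples, either direction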
Cav32 inh – human Cav3.2 channel inhibition, primary screen. O95180. Cav3.2-expressing cells, Fluo-4 calcium fluorescence FDSS; hits give low values. B-score at 10 µM. 4% of 100,000 active. AID 449739;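 active = single-dose well whose peak fluorescence ratio is a statistical outlier from its plate by either plate-standardised score or position-corrected B-score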
Her2 expr inh – Her2 kinase expression inhibition; P04626; SKBR-3 HER2 protein level, AlphaScreen, 18-24 h; hits give low values; HER2 level % of control, % at 10 µM; 0.69% of 65,000 active; AID 645;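 active = HER2 level under 5% of the carrier-only control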;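 also: lower value means stronger loss of Her2 protein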
M1 antagonist – M1 muscarinic receptor (rat) antagonism | CHO-M1 cells, Fluo-4 calcium, ACh EC80 antagonist mode; hits give low values | B-score at 10 µM | 3.4% of 64,000 active | AID 628;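 active = calcium fluorescence response, raw or row-and-column corrected B-score, differing from the plate sample mean either way at a set confidence level, mostly lower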
Large screens that a line does not name were inactive. This is a sample that favours compounds with a hit; in the whole collection about 7.9% have one here.

Cc1cc(=O)oc(C)c1C(=O)N1CCc2c([nH]c3ccccc23)C1C(C)C (centres undefined)	none
O=C(NCCn1cc(SCc2ccc(F)cc2)c2ccccc21)c1ccccc1F	Cav32 inh -4.7 (no result: PLAP act, M1 agonist, Her2 expr inh, M1 antagonist)
CCOC(=O)c1sc(NC(=O)c2cc(-c3ccccc3)nc3ccccc23)c(C#N)c1C	Cav32 inh -4.1 (no result: M1 agonist, Her2 expr inh, M1 antagonist)
Cc1nn(-c2ccccc2)c(Cl)c1C(=O)Nc1nnc(C2CCCC2)s1	Cav32 inh -5
O=C(N1CCC(O)(c2cccnc2)CC1)C12CC3CC(CC(C3)C1)C2	none
COc1ccc(C2c3c(ncn(CCN4CCOCC4)c3=N)Oc3ccc4ccccc4c32)cc1 (centres undefined)	none (no result: M1 agonist, Her2 expr inh, M1 antagonist)
COc1ccc(C2CC(c3cccs3)=Nc3ccccc3S2)cc1 (centres undefined)	none (no result: PLAP act, M1 agonist, Her2 expr inh, M1 antagonist)
O=S(=O)(Cc1cc(Sc2ccc(Cl)cc2)nc(-c2ccccc2)n1)c1ccccc1	Cav32 inh -4 (no result: M1 agonist, Her2 expr inh, M1 antagonist)
Fc1ccc(C(c2nnnn2Cc2cccs2)N2CCN(c3ccccc3)CC2)cc1 (centres undefined)	Cav32 inh -5.8 (no result: PLAP act, M1 agonist, Her2 expr inh, M1 antagonist)
COc1ccccc1-c1cc(C(F)(F)F)nc(S(=O)(=O)CCCC(=O)Nc2cc(C)on2)n1	Her2 expr inh -16
CCCn1c(SCC(=O)NC)nnc1C(C)C	none
O=C(c1ccc(F)cc1)c1cn[nH]c1-c1ccccc1O	PLAP act 2.5
Nn1c(SCC(=O)N2CCN(S(=O)(=O)c3ccc(Cl)cc3)CC2)nnc1-c1cccs1	none (no result: M1 agonist, Her2 expr inh, M1 antagonist)
Cc1ccc(C(=O)CCNc2ccc(F)c(Cl)c2)o1	none (no result: M1 agonist, M1 antagonist)
O=C(CNCCC1=CCCCC1)Nc1ccc(N2CCCCCC2)cc1	Cav32 inh -5.1 (no result: M1 agonist, Her2 expr inh, M1 antagonist)
COc1ccc(OCc2nnc3n2N=C(c2ccc(OC)cc2)CS3)cc1	Cav32 inh -7.6
CS(=O)(=O)Nc1ccccc1C(=O)c1ccccc1	none
O=C(CN1C(=O)c2ccccc2S1(=O)=O)N1CCN(Cc2ccc3c(c2)OCO3)CC1	none
COc1cccc(N2CCN(C3CC(=O)N(c4ccc(Cl)c(Cl)c4)C3=O)CC2)c1 (centres undefined)	Cav32 inh -6.4
Cc1ccc(CNS(=O)(=O)N(C)C)cc1	none (no result: M1 agonist, Her2 expr inh, M1 antagonist)
CCC1=C(OC(=O)N(CC)CC)N2C(=O)OC(=NCC(=O)OC)[C@]2(Cc2ccccc2)[C@H]2C1=CC[C@H]1C(=O)N(c3ccccc3)C(=O)[C@H]12	none (no result: PLAP act, M1 agonist, Her2 expr inh, M1 antagonist)
O=C(COC(=O)c1ccncc1)Nc1cc(Cl)c(Cl)cc1Cl	none (no result: M1 agonist, Cav32 inh, Her2 expr inh, M1 antagonist)
O=C(NCc1ccccc1)c1n[nH]nc1-c1ccccc1O	PLAP act 2.9
Oc1ccccc1-c1nnc(COc2ccc(Cl)cc2Cl)o1	Cav32 inh -5.89
CC(C)Oc1cc(NC(=O)CS(=O)CC(=O)Nc2cccc(C(F)(F)F)c2)c(Cl)cc1Cl (centres undefined)	Cav32 inh -3.8 (no result: M1 agonist, Her2 expr inh, M1 antagonist)
CCOC(=O)c1sc(NC(=O)CSc2nnnn2-c2ccc(C)cc2)c(C(=O)OCC)c1C	none
Cc1nc(CS(=O)(=O)c2ccccc2)cc(N2CCOCC2)n1	none (no result: M1 agonist, Her2 expr inh, M1 antagonist)
c1ccc2nc3c(nc2c1)c1ccccc1n3CCN1CCOCC1	M1 agonist 6.45
O=C(Nc1cc(S(=O)(=O)N2CCOCC2)ccc1Cl)C(=O)c1c(-c2ccccc2)cc2ccccn12	none (no result: M1 agonist, Her2 expr inh, M1 antagonist)
COc1ccccc1/C=N/NC(=O)CC(=O)Nc1ccc(Cl)c(Cl)c1	Cav32 inh -5.3 (no result: M1 agonist, Her2 expr inh, M1 antagonist)
Cc1ccc(NC(=O)CSc2ncn(-c3ccccc3)n2)cc1C	none (no result: PLAP act, M1 agonist, Her2 expr inh, M1 antagonist)
C=CCc1cc(/C=N/NC(=O)CSc2nnc(CCCc3ccc(OC)cc3)o2)cc(OC)c1O	none (no result: M1 agonist, Her2 expr inh, M1 antagonist)
O=C(O)c1ccc(CSCc2c(F)cccc2Cl)o1	none
O=C(N/N=C\c1ccc(F)cc1)c1csnn1	none (no result: M1 agonist, Her2 expr inh, M1 antagonist)
O=c1cc(N2CCN(c3ccccc3)CC2)[nH]c(=O)n1Cc1ccc(F)cc1	Cav32 inh -6.12
Fc1ccc(OCCCCCCN2CCCC2)cc1	none (no result: M1 agonist, Her2 expr inh, M1 antagonist)
COCc1c(C)cc(C)c(/C=N/O)c1C	M1 antagonist 12
COc1cc(C(=O)Nc2ccc(-n3cnnn3)c(C)c2)cc(OC)c1OC	Cav32 inh -4.4
O=c1cc(N2CCc3ccccc3C2)[nH]c(=O)n1Cc1ccc(F)cc1	Cav32 inh -3.98 (no result: PLAP act)
Cn1c(=O)oc2cc(S(=O)(=O)NC(Cc3ccccc3)C(=O)N3CCCCC3)ccc21 (centres undefined)	none
CCc1nnc(NC=C2C(=O)OC(C)(C)OC2=O)s1	none
CCOc1ccc(NC(=O)CN(C)CC(=O)NC2CCCc3ccccc32)cc1OCC (centres undefined)	none
Cc1ccc(S(=O)(=O)N2CCOCC2)cc1C(=O)NCc1cn2ccsc2n1	none
COc1cccc(COc2ccccc2C2Nc3ccc(Br)cc3C(=O)N2NC(=O)c2ccncc2)c1 (centres undefined)	none (no result: M1 agonist, Cav32 inh, Her2 expr inh, M1 antagonist)
c1cnc2ccc(C(c3nnnn3C3CCCCC3)N3CCN(C4CCCCC4)CC3)cc2c1 (centres undefined)	none (no result: PLAP act, M1 agonist, Her2 expr inh, M1 antagonist)
c1cnc2ccc(C(c3nnnn3C3CCCCC3)N3CCCCC3)cc2c1 (centres undefined)	Cav32 inh -4.7 (no result: PLAP act, M1 agonist, Her2 expr inh, M1 antagonist)
O=C(C1=C[C@@H](C2CCCCC2)C[C@@H](OCc2ccc(CO)cc2)O1)N1CCN(Cc2ccccc2)CC1	none (no result: PLAP act, M1 agonist, Her2 expr inh, M1 antagonist)
CCCCC(CC)CNC(=O)c1cccs1 (centres undefined)	none
CCc1ccc2[nH]c(=O)c(C(c3nnnn3CCOC)N3CCN(c4ccc(F)cc4)CC3)cc2c1 (centres undefined)	Cav32 inh -5.7
Cc1ccc(CN2CCN(Cc3ccccc3C(F)(F)F)CC2)cc1	none (no result: M1 agonist, Her2 expr inh, M1 antagonist)
O=C(NCc1ccccc1)c1ccc(COCC(F)(F)F)o1	none
COc1ccc(NC(=O)CSc2nc3ncccc3[nH]2)cc1OC	PLAP act 2 (no result: M1 agonist, Her2 expr inh, M1 antagonist)
CCC(Sc1nnnn1-c1ccccc1)C(=O)NC(C)c1ccccc1 (centres undefined)	Cav32 inh -4.9
Cc1ccc(SCCNC(=S)Nc2ccc(C)c(C)c2)cc1	Cav32 inh -4.4 (no result: M1 agonist, Her2 expr inh, M1 antagonist)
COc1cc(NC(=O)C2CC(=O)NC3=C2C(=O)CCC3)c(OC)cc1Cl (centres undefined)	none (no result: M1 agonist, Her2 expr inh, M1 antagonist)
Cc1ccc(CC2CC(=O)N(c3nc4ccccc4n3C)C2=O)cc1 (centres undefined)	none (no result: M1 agonist, Her2 expr inh, M1 antagonist)
O=S(=O)(Cc1cc(Oc2ccccc2)nc(-c2ccccc2)n1)c1ccccc1	Cav32 inh -5.1 (no result: M1 agonist, Her2 expr inh, M1 antagonist)
O=C(c1cccc(COc2ccc(Cl)cc2Cl)c1)N1CCN(c2ccccn2)CC1	Cav32 inh -6.2
C#CCOC(=O)c1ccccc1C(=O)O	none (no result: PLAP act, M1 agonist, Her2 expr inh, M1 antagonist)
CCn1c(C(=O)NC(C)c2ccc3c(c2)OCCO3)cc2sccc21 (centres undefined)	Cav32 inh -5.1
O=C(NCCNC(=O)c1cc(OCC(F)(F)F)ccc1OCC(F)(F)F)Nc1cccc(C(F)(F)F)c1	Cav32 inh -8 (no result: M1 agonist, Her2 expr inh, M1 antagonist)
CCOC(=O)N1CCN(c2nnnn2-c2ccccc2)CC1	Her2 expr inh -26
C#CCOC(=O)c1ccccc1C(=O)OCC#C	Her2 expr inh -22
Cc1ccc(Cn2cnc3ccccc32)cc1	none (no result: M1 agonist, Her2 expr inh, M1 antagonist)
Cc1ccc(C(=O)c2cn[nH]c2-c2ccccc2O)cc1	PLAP act 2 (no result: M1 agonist, Her2 expr inh, M1 antagonist)
CC(Sc1nnnn1-c1ccccc1)C(=O)Nc1ccc(Cl)cn1 (centres undefined)	Cav32 inh -5.1
O=C(CN1CCN(c2ccccn2)CC1)N(c1ccccc1)c1ccc2ccccc2c1	Cav32 inh -6.3
COCCn1nnnc1C(c1ccc(OC)cc1)N1CCC(C)CC1 (centres undefined)	none
